Data on ten molecules can be found in PubChem BioAssay.

The experiment deals with Inhibin beta A chain (activin A). The experiment is described as follows: small molecules binding activin A – biochemical, small-molecule microarray, 635 nm fluorescence scan, primary screen (AID 1107).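 Also: mouse activin A protein probed at 4.33 µg/mL on printed slides; score merges bound-protein fluorescence near 667 nm with spot signal-to-noise.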 To be noted: INHBA, higher = more signal.
Regarding `CCOC(=O)C[C@H]1[C@H](OC(=O)c2ccc(C(=O)c3ccccc3)cc2)[C@@H](NC(=O)c2ccc3ccccc3n2)c2cc(OCCCO)ccc2N1C(=O)Cc1ccc(OC)cc1`, the composite z-score was determined as 0.188.
As to `COc1ccc([Si](C)(C)[C@@H]2[C@@H](CC(=O)N(CCO)Cc3ccccc3)O[C@]3(C(=O)N(Cc4cccc(N5CCCCC5=O)c4)c4ccccc43)[C@H]2C)cc1`, the composite z-score came to 0.493.
With `COC(=O)[C@]1(CCS(=O)(=O)c2ccccc2)N=C(c2ccc(OCCCO)cc2)O[C@@H]1c1ccccc1N=[N+]=[N-]` the figure was 0.199; with `COC(=O)[C@@]1(Cc2ccccc2)[C@H]2c3cc(C(=O)N4CCCC4)n(CCc4ccccn4)c3C[C@H]2CN1C(=O)c1ccccc1`, 1.11.
With `CCCN1C(=O)[C@@]2(Cc3ccccc31)N=C(c1ccc(OCCCO)cc1)O[C@H]2c1ccccc1` the figure was 0.873; with `COC(=O)[C@@]1(Cc2ccc(F)cc2)[C@H]2c3cc(C(=O)N(C)C)n(Cc4ccc(OC(F)(F)F)cc4)c3C[C@H]2CN1C(=O)c1ccccc1`, 0.401; with `CC(=O)N1CC2(CC2)CC1c1ccccc1` (stereo not given), 0.791.
`CC(C)[Si](C#CCCCC#N)(O[C@H](c1ccccc1)c1cn(Cc2ccccc2)nn1)C(C)C` displayed a composite z-score of 0.105.
Molecule `COCCOC(=O)N1C(=O)[C@@]2(c3cc(C#CC4(O)CCCCCC4)ccc31)[C@H](c1ccc(O)cc1)N1[C@H](c3ccccc3)[C@H](c3ccccc3)OC(=O)[C@H]1[C@@H]2C(=O)N1CCN(c2ncccn2)CC1` returned a composite z-score of -0.275.
Consider `CC1=C2[C@@H](CCc3ccccc3)OB(O)C[C@@H]2[C@@H]2C(=O)N(Cc3ccccc3)C(=O)[C@@H]2C1`, for which the composite z-score is 0.654.
